# Screen size: about 190,000 compounds; about 1,700 (0.89%) were called active. This is one part of a sample in which actives are shown more often than they occur. Values without a mark were called inactive.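 The calls were made as follows: active = inhibition above the mean inhibition across all screened compounds plus 3 SD (cut at about 44% in these data); inactive = the rest.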
# Assay: blockers of STAT3 transcriptional signaling – U3A cells, luciferase, luminescence, MLSCN library, primary screen (AID 862);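 also: 0% = DMSO only wells and 100% = 100 µM nifuroxazide control wells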
# Details: IL-6 STAT3-luciferase reporter, at 5.5 µM, active compounds read high, host cell line lacks STAT1
row,SMILES,inhibition
1,C/C(CC(=O)Nc1cccc(C(F)(F)F)c1)=N\NC(=O)C(=O)NCC(C)C,0.3%
2,COc1ccc(-c2cn3ccsc3n2)cc1,28.9%
3,O=C1N/C(=C/c2cccs2)C(=O)N1Cc1ccc(F)cc1,-0.7%
4,O=c1c2ccccc2nc2n1C(CSCc1ccccc1)CS2 (stereo unspecified),18.7%
5,Cc1ccc(O)c(-c2cc(C(=O)NCc3ccccc3)[nH]n2)c1,-0.7%
6,Cc1ccsc1C(=O)OCC(=O)c1cc2ccccc2o1,13.5%
7,CCOC(=O)CSc1nc(C)cc2c1C(=O)OC2,-1%
8,Cc1cc(C2=NNC(=Nc3ccc(S(=O)(=O)N4CCOCC4)cc3)SC2)c(C)n1CC1CCCO1 (stereo unspecified),-0.3%
9,CCc1ccc2oc(-c3ccc(N)cc3)nc2c1,79.6% (active)
10,O=C(N/N=C/c1ccc([N+](=O)[O-])o1)c1cn(-c2ccccc2)nc1-c1ccc(F)cc1,25%
11,O=C(c1cn(-c2ccccc2)nc1-c1cc2ccccc2oc1=O)N1CCOCC1,11.6%
12,CCOc1ccccc1NC(=O)c1cccnc1,6%
13,CCc1cc2c(NC3CCCC3)ncnc2s1,13%
14,O=C1NC(Nc2nc3ccccc3s2)(C(F)(F)F)C(=O)N1C1CCCCC1 (stereo unspecified),48.9% (active)
15,Cc1cc(C(=O)Cn2cnc3cc([N+](=O)[O-])ccc3c2=O)c(C)n1CC1CCCO1 (stereo unspecified),8.2%
16,N=C(N)SCc1cccc2ccccc12,47.8% (active)
17,Oc1c(Cl)cc(Cl)c(Cl)c1Cc1c(O)c(Cl)cc(Cl)c1Cl,43.6% (active)
18,O=C(CCc1ccccc1)NCCc1cccs1,4.7%
19,CCc1cc2c(N3CCN(c4nnc(CC)s4)CC3)ncnc2s1,57.3% (active)
20,CC(C)C[C@@H](N)c1nnc(SCC(=O)c2ccc(Cl)cc2)o1,53.4% (active)
21,COC(=O)c1nc2ccccc2s1,-7.8%

row,SMILES,inhibition
1,Cc1ccc2[nH]c(=O)c(CN3CCCCC3)c(-c3ccccc3)c2c1,8.1%
2,CCOc1ccc(Br)cc1CSC(=N)N,34.7%
3,S=c1[nH]nc(/C=C/c2ccccc2)o1,-4.3%
4,CNC(=O)CN1C(=O)c2ccccc2S1(=O)=O,10.2%
5,O=C(Nc1nc2ccc([N+](=O)[O-])cc2s1)c1ccc(S(=O)(=O)N2CCCc3ccccc32)cc1,21.1%
6,Cc1cccc(OCCNC(=S)NC(=O)c2cccnc2)c1,-5%
7,COc1nc(-c2ccc(Cl)cc2)ccc1-c1noc(-c2cccs2)n1,-4.2%
8,CCOc1ccc(NC(=O)CC2C(=O)N(c3ccccc3)C(=O)N2CCOC)cc1 (stereo unspecified),-0.8%
9,Cc1cc(N/C=C\C(=O)c2ccc(Cl)c(Cl)c2)no1,-7.8%
10,CCOc1cc(NC(=O)c2ccccn2)c(OCC)cc1NC(=O)c1ccc(OC)cc1,13.8%
11,O=C(CC(O)(C(F)(F)F)C(F)(F)F)Nc1ccc(Cl)c(Cl)c1,65.1% (active)
12,Cc1ccc(NC(=O)NNC(=O)c2sccc2-n2cccc2)cc1,-2.5%
13,Cc1c(C(=O)Nc2ccccc2)sc2nc3n(c(=O)c12)CCCCC3,10.4%
14,Cc1cc(C)c2nc(NC(=O)c3ccc4c(c3)OCO4)sc2c1,6.8%
15,O=c1c2c(nc3n1CCCCC3)sc1c(O)cccc12,64.8% (active)
16,COc1cc(SC)ccc1C(=O)Nc1nc(C)cs1,111% (active)
17,O=C(NCCSCc1ccccc1)c1ccc(Cl)c(S(=O)(=O)N2CCOCC2)c1,21%
18,O=C(COC(=O)c1n[nH]c2ccccc12)NCc1ccccc1,5.8%
19,O=[N+]([O-])c1cc(S(=O)(=O)N2CCCC2)ccc1NN=C1CCCC1,8.3%
20,C/C(=N\NC(=O)CSc1nc2ccccc2c(=O)n1-c1ccccc1C)c1cccs1,-9.1%
21,COc1ccc(-c2noc(-c3ccc(C)cc3)n2)cc1,11.2%

row,SMILES,inhibition
1,Cc1ccc2c(=O)oc(N(C)C)nc2c1,-6.4%
2,Cn1c(CCCOc2ccc(Cl)cc2Cl)n[nH]c1=S,9.7%
3,CC(=O)N1CCc2cc(Br)cc(S(=O)(=O)CCC(=O)Nc3c(C)n(C)n(-c4ccccc4)c3=O)c21,-1.8%
4,CCOC(=O)C(C)Sc1nc2ccccc2c(=O)n1CC1CCCCC1 (stereo unspecified),-5.1%
5,CCC(=O)/C=C1\Sc2ccccc2N1CC,20.7%
6,Cc1ccc(-c2nnc(-c3ccc(NC(=O)c4cccs4)cc3)o2)cc1,11.8%
7,CCn1c(NC(=O)c2nn(C)cc2Br)nc2ccccc21,5.2%
8,CC(C)c1csc(CN2CCC(CO)(Cc3ccccc3)CC2)n1,2.1%
9,Cc1ccc(F)cc1NC(=O)Cc1nn(C)c(=O)c2ccccc12,56.3% (active)
10,O=C(NCCOc1ccccc1)c1ccccc1,20.1%
11,Cc1cc[n+](-c2[nH]c(=O)sc2/C=N/NC(=O)c2ccccc2[O-])cc1C,6.7%
12,Cc1ccc(Nc2ccccc2N)cc1,69.5% (active)
13,S=c1nc(C23CC4CC(CC(C4)C2)C3)nc2sccn12,10%
14,c1ccc(-c2nc(NCc3ccco3)c3ccccc3n2)cc1,-1%
15,CN(C)S(=O)(=O)c1cccc(NC(=S)N/N=C/C(=O)c2ccccc2)c1,8%
16,CN1CCN(c2ccc(NC(=O)c3ccc4c(c3)OCCO4)cc2Cl)CC1,-19.1%
17,Cc1nc(CNS(=O)(=O)c2ccc(Oc3ccccc3)cc2)cs1,54% (active)
18,CCCOC(=O)c1[nH]c2c(c1C)C(=O)CC(c1cccs1)C2 (stereo unspecified),3.8%
19,O=C(/C=C/c1ccccc1[N+](=O)[O-])OC1CCCCC1=O (stereo unspecified),4.5%
